According to PubChem BioAssay (NCATS):
“And” between values parts separate entries of the source, which are not always exact repeats. Equal entries are not always repeated. Results filed as inconclusive are left out. A number with no mark means an inactive call. The source made the active and inactive calls. Calls come from the whole dose curve; as a rule, active = well fitted cell-killing curve with a large enough effect; inconclusive = small, poorly fitted or top-dose-only effect, or effect the other way; inactive = no such curve, though single readings can be large or run the other way.

Experiment: Viability qHTS for spleen associated tyrosine kinase inhibitor (SYKi) naive MV4-11 cells (AID 1963823); note: nearly all actives have a fitted effect of over 40% in size
Settings: MV4-11 AML viability, CellTiter-Glo luminescence, 72 h; series mostly up to 45 µM; viability (% of control): at the top concentration
Excerpt: Department of Medicine, Hematology/Oncology
University Hospital Frankfurt, Germany.
Trials have shown promising clinical activity of the selective SYK inhibitor entospletinib in patients with high expressing HOXA9/MEIS1 acute leukemias. As the development of resistance mechanisms is a common problem in the use of targeted drugs, we performed a chemical library screen to identify drug sensitivities in SYK inhibitor resistant AML cells. […] Glucocorticoids are potent immunosuppressants which work in part by inhibiting the transcription of cytokine genes.
Described herein is a viability screen to look for activity in the SYK inhibitor naive cell line against four NCATS compound libraries (MIPE 5.0, NPC, NPACT, and Kinase) totaling 11372 compounds. Active hits were reacquired for confirmation and further secondary assay testing.
SEQUENCE No. (e.g., 1, 2, 3, etc.); […] (e.g., Cells, Incubation, Reagent, etc.); VALUE; DESCRIPTION.
1; Media; 2uL; white, solid-bottom Corning assay plate.
2; Compounds; 23nL; Echo acoustic dispenser.
3; Cell; 5uL; 500 cells per well.
4: Incubation; 72hr; 37 C, 5% CO2, 95% humidity.
5; Reagent; 3uL; CellTiter-Glo reagent (Promega).
6; Incubation; 10min; room temperature.
7; Detection; Luminescence; ViewLux plate reader (PerkinElmer).
NOTES (numbers refer to Sequence numbers above
1. Quantitative high-throughput screening (qHTS) of small molecule compounds was conducted on naive SYKi MV4-11 cell line.
2. Twenty-three nanoliter of small molecule compounds were added to each assay plates using the Echo acoustic dispenser (Beckman Coulter).
3. Cells were seeded into the assay plates at a final density of 500 cells in 5uL of media per well using the Multi-drop Combi dispenser.
4. Plates were covered with stainless steel gasketed lids and incubated for 72 hours at standard cell culture conditions.
5. Viability was assessed by adding 3uL of CellTiter-Glo detection reagent (Promega).
6. Plates were covered with gasket lids and incubated for 10 minutes at room temperature.
7. Luminescence was measured on a ViewLux plate reader (PerkinElmer).
Potency is the fitted concentration of half-maximal effect.

SMILES	viability (% of control)	Potency
CC1=C2CC(=O)C(C)CC/C=C(\C)CC2(O)OC1=O (stereo not given)	71.9%	–
CCC[C@H](Nc1nc(-c2ccc(NC(=O)NCC)c(OC)c2)ncc1C)c1cccnc1	–	0.0742 µM (active)
Cc1ncc(NC(=O)c2cccc(C(F)(F)F)c2)cc1-c1cnc(OC2CCOCC2)c(N2CCOCC2)c1	–	6.61 µM (active)
COc1cccc2c1C(=O)c1c(O)c3c(c(O)c1C2=O)C[C@@](O)(C(=O)CO)C[C@@H]3O[C@H]1C[C@H](N)[C@H](OC2CCCCO2)[C@H](C)O1 (stereo not given in full)	–	105 nM (active) and 74.2 nM (active)
Cc1cc(-c2cnc(N)c3c(-c4ccc5scnc5c4)csc23)n(C)n1	–	1.3 µM (active)
C[C@@H]1CC[C@]2(C(=O)O[C@@H]3O[C@H](CO[C@@H]4O[C@H](CO)[C@@H](O)[C@H](O)[C@H]4O)[C@@H](O)[C@H](O)[C@H]3O)CC[C@]3(C)C(=CCC4[C@@]5(C)CC[C@H](O)[C@](C)(C(=O)O)C5CC[C@]43C)[C@@H]2[C@]1(C)O (stereo not given in full)	70.3% [at 9.25 µM]	–
C/C=C1\[C@H](O[C@@H]2O[C@H](CO)[C@@H](O)[C@H](O)[C@H]2O)OC=C(C(=O)OCCc2ccc(O)cc2)[C@H]1CC(=O)OCCc1ccc(O)cc1	67.2% [at 17.3 µM]	–
CC1=C(C)C(=O)OC(C(C)C2C(O)CC3C4C5OC5C5(O)CC(OC6OC(CO)C(O)C(O)C6O)CC(O)C5(C)C4CCC32C)C1 (stereo not given)	67.5% [at 17.3 µM]	–
COC(=O)[C@H](O)[C@H]1C(C)(C)[C@H](OC(C)=O)[C@@]2(O)C(=O)[C@]1(C)C1CC[C@]3(C)C(CC(=O)O[C@H]3c3ccoc3)[C@]13O[C@@H]32 (stereo not given in full)	72.5% [at 17.3 µM]	–
CCC(C)(OC(C)=O)C(=O)O[C@H]1[C@H](OC(C)=O)[C@]2(CO)[C@H](O)[C@H](O)[C@]3(C)C(=CCC4[C@@]5(C)CC[C@H](O[C@@H]6O[C@H](C(=O)O)[C@@H](O)[C@H](O[C@@H]7OC[C@H](O)[C@H](O[C@@H]8OC[C@H](O)[C@H](O)[C@H]8O)[C@H]7O)[C@H]6O[C@@H]6O[C@H](CO)[C@@H](O)[C@H](O)[C@H]6O)C(C)(C)C5CC[C@]43C)[C@@H]2CC1(C)C (stereo not given in full)	–	2.75 µM (active)
COc1ccc2c(c1)C=C1Cn3c-2c(C2CCCCC2)c2ccc(cc23)C(=O)NS(=O)(=O)N(C)CCOCCN(C)C1=O	–	16.4 µM (active)
O=C(/C=C/c1ccc(O)cc1)c1ccc(O)cc1O	–	18.6 µM (active)
CNC(=O)c1ccccc1Nc1nc(Nc2ccc3c(c2OC)CCCC(N2CCN(CCO)CC2)C3)ncc1Cl (stereo not given)	–	0.366 µM (active)
C/C(=N\O)c1ccc(OCC(=O)N2CCCCC2)cc1	91.4%	–
COC(=O)c1ccc(NC(C)=O)cc1OC	83.3%	–
CC1(C)CC2C(O)C3=C(CC(C)(O)C2C1)C(=O)OC3O (stereo not given)	78.1%	–
Cc1cc(C(C#N)c2ccc(Cl)cc2)c(Cl)cc1NC(=O)c1cc(I)cc(I)c1O (stereo not given)	–	18.8 µM (active)
CCOC(=N)c1nc2ccc3ncnc(Nc4cc(F)c(F)cc4Cl)c3c2s1	–	7.42 µM (active)
COc1cc(C(C)=O)ccc1O[C@@H]1O[C@H](CO)[C@@H](O)[C@H](O)[C@H]1O	72.6%	–
COc1c2occc2c(OC)c2c(=O)cc(C)oc12	111%	–

SMILES	viability (% of control)	Potency
c1ccc2c(CCNc3ccc(Nc4ccncc4)cc3)c[nH]c2c1	–	1.16 µM (active) and 525 nM (active)
Cc1cc(C)c(S(=O)(=O)N(Cc2ccc(-c3cccc(S(C)(=O)=O)c3)cc2)Cc2ccc(C(F)(F)F)o2)c(C)c1	98.7%	–
CC/C=C/C=C/C1(C)OC(CC(CO)OC)=CC1=O (stereo not given)	–	20.6 µM (active)
Cc1ccc(C(=O)OCc2ccc([C@@H](CN)C(=O)Nc3ccc4cnccc4c3)cc2)c(C)c1	–	1.15 µM (active)
CC(C)=CCC/C(C)=C/CC/C(C)=C/CCC(=O)OC/C=C(\C)CCC=C(C)C	93.6%	–
CCC/C=C/c1cc2c(C=O)c(O)c(CC=C(C)C)cc2o1	–	14.6 µM (active)
CC(C)(O)CNc1nc(Nc2ccnc(C(F)(F)F)c2)nc(-c2cccc(C(F)(F)F)n2)n1	–	14.8 µM (active)
COc1ccccc1-n1c(SCC(=O)Nc2nc3ccc(C)cc3s2)nc2c(c1=O)SCC2	67.3% [at 17.3 µM]	–
C=CCCCCCCCCC(=O)O	66.9%	–
CCN(CC)CCNc1ccc(C)c2sc3ccccc3c(=O)c12	–	5.25 µM (active)
O=C(/C=C/c1ccc(O)cc1)OCC1=C[C@@H](O)[C@@H]2C=CO[C@@H](O[C@@H]3O[C@H](CO)[C@@H](O)[C@H](O)[C@H]3O)[C@H]12	72.9% [at 17.3 µM]	–
Nc1nc(-c2ccccc2)c(Br)c(=O)[nH]1	94.3%	–
[O-][n+]1cccc(-c2nc3c(Cl)cccc3cc2[C@@H](Nc2ncnc3cccnc23)C(F)(F)F)c1	–	4.17 µM (active)
COCC(c1ccc(C(F)(F)F)cc1)N1CCN(C2(C)CCN(C(=O)c3c(C)ncnc3C)CC2)CC1C (stereo not given)	53.6%	–
O=C1CC2(CCCC2)CC(=O)N1	88.6%	–
C/C=C1\[C@H]2C=C(C)C[C@]1(N)c1ccc(=O)[nH]c1C2	93.2%	–
C=C1C(=O)O[C@@H]2[C@H]1CC[C@H](C)[C@]1(CCC(=O)O1)C2(C)O (stereo not given in full)	–	16.4 µM (active)
CN1[C@@H]2CC[C@H]1CC(OC(=O)C(CO)c1ccccc1)C2 (stereo not given in full)	92.2%	–
COC(=O)c1c(C)cc(OC(=O)c2c(C)cc(OC)cc2OC)cc1O[C@@H]1O[C@H](CO)[C@@H](O)[C@H](O)[C@H]1O	72.2% [at 17.3 µM]	–
CC1=C(CCC(C)O[C@@H]2O[C@H](CO)[C@@H](O)[C@H](O)[C@H]2O)C(C)(C)CCC1=O (stereo not given in full)	84.2%	–
